# In PubChem BioAssay AID1645838 (ICCB-Longwood Screening Facility, Harvard Medical School, 2021):
# About 100 (5%) of roughly 2,000 compounds were called active. No stated cut-off is given here; in the data, active means z-score above about 2; inactive means the rest. The full list was thinned out, with actives kept by preference. Residues, ends and D or L forms follow the SMILES beside them. *: point of attachment. Cbz = O=C(OCc1ccccc1)*
# Experiment: modulators of mitochondrial supercomplex assembly, cell-based, luminescence, Hoechst nuclei count (AID 1645838);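 further: control cybrid cells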;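 on z-score: higher means more mitochondrial supercomplex formation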
# Conditions: Cells, luminescence/Hoechst cell count ratio, supercomplex reporter; for z-score: stronger effect = higher value; for cell count: measured here: cell number, Hoechst nuclei count
# [1] = library stock concentration (final well concentration not given) 80 uM
# [2] = library stock concentration (final well concentration not given) 400 uM
# [3] = library stock concentration (final well concentration not given) 2 mM
# [4] = library stock concentration (final well concentration not given) 46 uM
# [5] = library stock concentration (final well concentration not given) 10 mM
# [6] = library stock concentration (final well concentration not given) 278 uM
# [7] = library stock concentration (final well concentration not given) 1.67 mM
structure (smiles),measurement,setting,value
O=C(O)CCC/C=C/C[C@@H]1[C@@H](CC[C@@H](O)CCc2ccccc2)[C@H](O)C[C@@H]1O,z-score,,-0.13 (inactive)
same,cell count,,5360
O=C(CCCCCCC(=O)Nc1ccccc1)NO,z-score,,0.328 (inactive)
same,outcome,library stock 10 mM,inactive; censored for cell count
same,z-score,[1],0.428 (inactive)
same,z-score,[2],2.1 (active)
same,z-score,[3],10.2 (active)
same,cell count,,5300
same,cell count,[1],5490
same,cell count,[2],4770
same,cell count,[3],3220
Nc1ccccc1NC(=O)CCCCCCC(=O)Nc1ccccc1,z-score,,0.265 (inactive)
same,cell count,,5570
CC(C)(C)C(=O)Nc1ccccc1,z-score,,-0.189 (inactive)
same,cell count,,5010
CCCCCCCCCCCCCCCCSC[C@H](COP(=O)([O-])OCC[N+](C)(C)C)NC(=O)CCCCCCCCCCCCCCC,z-score,,-0.387 (inactive)
same,cell count,,5820
C#CCC(Cc1cnc2nc(N)nc(N)c2n1)c1ccc(C(=O)NC(CCC(=O)O)C(=O)O)cc1 (configuration not stated),outcome,library stock 278 µM,inactive; censored for cell count
same,outcome,library stock 1.67 mM,inactive; censored for cell count
same,outcome,library stock 10 mM,inactive; censored for cell count
same,z-score,[4],1.41 (inactive)
same,cell count,[4],2070
CCCCCCCCCCCCCCC(=O)N[C@H]1CCOC1=O,outcome,,inactive; censored for cell count
CSCCC(NC(=O)C(CC(C)C)NC(=O)CNC(=O)C(NC(=O)C(Cc1ccccc1)NC(=O)C(CO)NC(=O)C(CC(=O)O)NC(=O)[C@H](NC(=O)C(CCCCN)NC(=O)C(N)Cc1cnc[nH]1)C(C)O)C(C)C)C(N)=O (some centres not stated),z-score,[1],-0.214 (inactive)
same,z-score,[2],-0.449 (inactive)
same,z-score,[3],-0.151 (inactive)
same,z-score,[5],-0.389 (inactive)
same,cell count,[1],6630
same,cell count,[2],6610
same,cell count,[3],6500
same,cell count,[5],6040
Cn1ncnc1C1c2n[nH]c(=O)c3cc(F)cc(c23)NC1c1ccc(F)cc1 (configuration not stated),outcome,library stock 10 mM,inactive; censored for cell count
same,z-score,[1],1.87 (inactive)
same,z-score,[2],3.69 (active)
same,z-score,[3],6.89 (active)
same,cell count,[1],3700
same,cell count,[2],2650
same,cell count,[3],1700
CC#C[C@]1(O)CC[C@@H]2[C@@H]3CCC4=CC(=O)CCC4=C3C(c3ccc(N(C)C)cc3)C[C@@]21C (some centres not stated),z-score,[1],-0.535 (inactive)
same,z-score,[2],-0.414 (inactive)
same,z-score,[3],-0.596 (inactive)
same,z-score,[5],-0.985 (inactive)
same,cell count,[1],5620
same,cell count,[2],5640
same,cell count,[3],5480
same,cell count,[5],4850
Cc1cc(C)cc(NC(=O)Nc2ccc(S(N)(=O)=O)cc2)c1,z-score,[1],-0.282 (inactive)
same,z-score,[2],-0.269 (inactive)
same,z-score,[3],-0.436 (inactive)
same,z-score,[5],-0.561 (inactive)
same,cell count,[1],5270
same,cell count,[2],5260
same,cell count,[3],5280
same,cell count,[5],5230
CCCCCC(=O)CC[C@H]1[C@H](O)CC(=O)[C@@H]1CCCCCCC(=O)O,z-score,,3.62 (active)
same,cell count,,3870
CCCCC[C@@H](O)CC[C@H]1[C@H](O)CC(=O)[C@@H]1CCCCCCC(=O)O,z-score,,0.414 (inactive)
same,cell count,,5360
CCCCCC(=O)CC[C@H]1[C@H](O)CC(=O)[C@@H]1C/C=C\CCCC(=O)O,z-score,,0.0242 (inactive)
same,cell count,,5260
CCCCC[C@H](O)/C=C/[C@@H]1[C@@H](C/C=C\CCCC(=O)NCCO)[C@@H](O)C[C@H]1O,z-score,,-0.4 (inactive)
same,cell count,,5500
COc1ccc(C2(O)CCC(N3CCC(NC(=O)CNC(=O)c4cccc(C(F)(F)F)c4)C3)CC2)cn1 (configuration not stated),z-score,[1],0.226 (inactive)
same,z-score,[2],0.00991 (inactive)
same,z-score,[3],-0.208 (inactive)
same,z-score,[5],-0.124 (inactive)
same,cell count,[1],5820
same,cell count,[2],5470
same,cell count,[3],6300
same,cell count,[5],5360
CC(C)CC(C=O)NC(=O)C(CC(C)C)NC(=O)C(CC(C)C)NC(=O)OCc1ccccc1 (stereo not drawn) (Cbz-Leu-Leu-Leu-aldehyde; configuration not given here),outcome,library stock 1.67 mM,inactive; censored for cell count
same,outcome,library stock 10 mM,inactive; censored for cell count
same,z-score,[4],-0.417 (inactive)
same,z-score,[6],-0.122 (inactive)
same,cell count,[4],6590
same,cell count,[6],5640
Cc1cc(N2CCOCC2)cc2[nH]c(-c3c(NCC(O)c4cccc(Cl)c4)cc[nH]c3=O)nc12 (configuration not stated),z-score,[1],0.23 (inactive)
same,z-score,[2],0.0421 (inactive)
same,z-score,[3],0.963 (inactive)
same,z-score,[5],5.5 (active)
same,cell count,[1],5280
same,cell count,[2],5710
same,cell count,[3],4590
same,cell count,[5],1770
CCCCC[C@H](O)/C=C/[C@H]1[C@H](O)CC(=O)[C@@H]1C/C=C/CCCC(=O)O,z-score,,0.327 (inactive)
same,cell count,,4880
CC(C)=CCC/C(C)=C/CC/C(C)=C/CC[C@]1(C)CCc2c(C)c(O)c(C)c(C)c2O1,z-score,,-0.823 (inactive)
same,cell count,,5060
NS(=O)(=O)OCC1CC(n2ccc3c(NC4CCc5ccccc54)ncnc32)CC1O (configuration not stated),outcome,library stock 1.67 mM,inactive; censored for cell count
same,outcome,library stock 10 mM,inactive; censored for cell count
same,z-score,[4],1.02 (inactive)
same,z-score,[6],4.89 (active)
same,cell count,[4],5390
same,cell count,[6],2380
CCCCC[C@H](O)/C=C/[C@H]1CC[C@@H](O)[C@@H]1C/C=C\CCCC(=O)O,z-score,,-0.672 (inactive)
same,cell count,,5720
NCc1cccc2ccncc12,z-score,,-0.00644 (inactive)
same,cell count,,5160
CCCCC/C=C/C=C1/C=CC(=O)[C@@H]1CCCCCCC(=O)O,z-score,,-0.804 (inactive)
same,cell count,,5740
CN1c2ccc([N+](=O)[O-])cc2N=C(c2ccc(C(=O)O)cc2)c2cc3c(cc21)C(C)(C)CCC3(C)C,z-score,[4],-0.143 (inactive)
same,z-score,[6],-0.194 (inactive)
same,z-score,[7],-0.234 (inactive)
same,z-score,[5],-0.264 (inactive)
same,cell count,[4],5860
same,cell count,[6],5990
same,cell count,[7],5440
same,cell count,[5],4270
O=C(O)c1ccc2nc(-c3cc(Cl)cc(Cl)c3)oc2c1,z-score,[4],0.415 (inactive)
same,z-score,[6],0.328 (inactive)
same,z-score,[7],0.106 (inactive)
same,z-score,[5],0.34 (inactive)
same,cell count,[4],6810
same,cell count,[6],6930
same,cell count,[7],7500
same,cell count,[5],7380
O=C(O)c1cc(O)c2ccccc2c1O,z-score,[4],0.31 (inactive)
same,z-score,[6],1.17 (inactive)
same,z-score,[7],0.601 (inactive)
same,z-score,[5],2.64 (active)
same,cell count,[4],6560
same,cell count,[6],6080
same,cell count,[7],6240
same,cell count,[5],3940
O=C(O)c1cc2ccccc2c(Cc2c(O)c(C(=O)O)cc3ccccc23)c1O,z-score,[1],-0.00825 (inactive)
same,z-score,[2],0.355 (inactive)
same,z-score,[3],0.379 (inactive)
same,z-score,[5],0.06 (inactive)
same,cell count,[1],4700
same,cell count,[2],4390
same,cell count,[3],4510
same,cell count,[5],4530
Nc1ccc(O)c(C(=O)O)c1,z-score,,-0.67 (inactive)
same,cell count,,5710
C=C1C[C@H](O)[C@H](C/C=C\CCCC(=O)O)[C@H]1/C=C/[C@@H](O)CCCCC,z-score,,-0.218 (inactive)
same,cell count,,5720
CC(C)c1ccccc1S(=O)(=O)c1cc(N)c2ncccc2c1[N+](=O)[O-],z-score,[4],-0.201 (inactive)
same,z-score,[6],0.537 (inactive)
same,z-score,[7],0.241 (inactive)
same,z-score,[5],2.73 (active)
same,cell count,[4],6190
same,cell count,[6],6010
same,cell count,[7],6020
same,cell count,[5],4420
CC(C)(O)c1ccccc1CCC(SCC1(CC(=O)O)CC1)c1cccc(C=Cc2ccc3ccc(Cl)cc3n2)c1 (configuration not stated),z-score,[1],0.0351 (inactive)
same,z-score,[2],-0.104 (inactive)
same,z-score,[3],-0.0351 (inactive)
same,z-score,[5],-0.342 (inactive)
same,cell count,[1],5230
same,cell count,[2],5680
same,cell count,[3],5330
same,cell count,[5],4770
CCCCC[C@H](O)/C=C/[C@H]1[C@H](O)CC(=O)[C@H]1C/C=C\CCCC(=O)OC(C)C,z-score,,0.469 (inactive)
same,cell count,,4980
CCCNC(=O)C1OC1C(=O)N[C@@H](C(=O)N1CCCC1C(=O)O)C(C)CC (some centres not stated),z-score,[1],-0.18 (inactive)
same,z-score,[2],0.0728 (inactive)
same,z-score,[3],-0.0724 (inactive)
same,z-score,[5],-0.194 (inactive)
same,cell count,[1],4940
same,cell count,[2],4970
same,cell count,[3],4760
same,cell count,[5],5370
O=c1c(-c2ccc(O)cc2)coc2cc(O)cc(O)c12,z-score,,0.997 (inactive)
same,z-score,[4],0.276 (inactive)
same,z-score,[6],-0.193 (inactive)
same,z-score,[7],0.316 (inactive)
same,z-score,[5],2.63 (active)
same,cell count,,5200
same,cell count,[4],6440
same,cell count,[6],6300
same,cell count,[7],6710
same,cell count,[5],5450
O=c1c(-c2ccc(O)c(O)c2)coc2cc(O)ccc12,z-score,[4],-0.245 (inactive)
same,z-score,[6],-0.0571 (inactive)
same,z-score,[7],-0.19 (inactive)
same,z-score,[5],0.665 (inactive)
same,cell count,[4],6940
same,cell count,[6],6400
same,cell count,[7],6560
same,cell count,[5],5440
O=c1c(-c2ccc(O)cc2)coc2cc(O)ccc12,z-score,,0.504 (inactive)
same,cell count,,5430
O=C(Oc1nsnc1N1CCCCC1)N1CCOCC1,z-score,[1],0.263 (inactive)
same,z-score,[2],0.6 (inactive)
same,z-score,[3],0.737 (inactive)
same,z-score,[5],1.45 (inactive)
same,cell count,[1],4950
same,cell count,[2],4960
same,cell count,[3],4530
same,cell count,[5],4260
CCCCCCCCCCCCCCC(F)C(=O)O (configuration not stated),z-score,,-0.112 (inactive)
same,cell count,,5870
CC(C)CCOc1ccc(N)cc1,z-score,,-0.619 (inactive)
same,cell count,,5370
N=C(N)c1ccc2cc(OC(=O)c3ccc(N=C(N)N)cc3)ccc2c1,z-score,[4],0.0192 (inactive)
same,z-score,[6],0.31 (inactive)
same,z-score,[7],-0.356 (inactive)
same,z-score,[5],-0.0213 (inactive)
same,cell count,[4],6960
same,cell count,[6],6430
same,cell count,[7],7070
same,cell count,[5],6560
Cc1cnc(Nc2ccc(F)cc2Cl)nc1-c1c[nH]c(C(=O)NC(CO)c2cccc(Cl)c2)c1 (configuration not stated),outcome,library stock 10 mM,inactive; censored for cell count
same,z-score,[4],-0.208 (inactive)
same,z-score,[6],-0.12 (inactive)
same,z-score,[7],2.01 (active)
same,cell count,[4],6210
same,cell count,[6],6120
same,cell count,[7],3060
COc1cc(Nc2ncc3c(n2)-c2ccc(Cl)cc2C(c2c(F)cccc2OC)=NC3)ccc1C(=O)O,outcome,library stock 1.67 mM,inactive; censored for cell count
same,outcome,library stock 10 mM,inactive; censored for cell count
same,z-score,[4],-0.133 (inactive)
same,z-score,[6],1.85 (inactive)
same,cell count,[4],5510
same,cell count,[6],2620
O=C(O)c1ccc(Nc2ncc3c(n2)-c2ccc(Cl)cc2C(c2c(F)cccc2F)=NC3)cc1,outcome,library stock 10 mM,inactive; censored for cell count
same,z-score,[1],-0.747 (inactive)
same,z-score,[2],-0.464 (inactive)
same,z-score,[3],-0.071 (inactive)
same,cell count,[1],4990
same,cell count,[2],4350
same,cell count,[3],3530
CC(Cc1cc2c(c(C(N)=O)c1)N(CCCO)CC2)NCCOc1ccccc1OCC(F)(F)F (configuration not stated),z-score,[1],-1.47 (inactive)
same,z-score,[2],-1.87 (inactive)
same,z-score,[3],-2.9 (inactive)
same,z-score,[5],-3.02 (inactive)
same,cell count,[1],5980
same,cell count,[2],5330
same,cell count,[3],5440
same,cell count,[5],5520
COc1ccc(Br)c(-c2nc3ccccc3c(=O)o2)c1,outcome,library stock 10 mM,inactive; censored for cell count
same,z-score,[1],-0.298 (inactive)
same,z-score,[2],-0.159 (inactive)
same,z-score,[3],-0.345 (inactive)
same,cell count,[1],5250
same,cell count,[2],5070
same,cell count,[3],5030
